Screens from PubChem.
Shown are actives, neighbours in structure and some others; about 6% of the full set was active somewhere.
Pol III holo inh: qHTS Assay for Inhibitors of DNA Polymerase III Holoenzyme System. Potency, µM (doses to about 57.1 µM). reconstituted DNA polymerase III holoenzyme replication, biochemical. 0.25% of 71,000 active. AID 603, 2007
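Reconstituted *E. coli* holoenzyme (0.35 nM Pol III, 1 nM beta, 154 nM SSB, 2 nM primase) was preincubated with compound for 15 min at RT. Synthesis on 1.4 nM ssM13Gori ran 35 min, then was stopped with PicoGreen/EDTA and read as dsDNA fluorescence.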
PK Bst: Pyruvate Kinase; purified pyruvate kinase, luminescence ATP production; ribose 5-phosphate activator present at AC10; Potency, µM; 1.2% of 51,000 active; in the data active = potency below about 11 µM; inconclusive = mostly about 12 µM to 25 µM;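 the screen sought inhibitors and activators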
Luciferase inh: qHTS Assay for Inhibitors of Firefly Luciferase. Luciferin 4-monooxygenase (Photinus pyralis), P08659. purified firefly luciferase, luminescence, 8 min. Potency, µM (top dose mostly 57.1 µM), actives largely listed as inhibitors. 2.2% of 72,000 active. AID 411, 2009; also: nearly all actives have a fitted effect of over 40% in size
Target sequence (P08659 whole entry, looked up): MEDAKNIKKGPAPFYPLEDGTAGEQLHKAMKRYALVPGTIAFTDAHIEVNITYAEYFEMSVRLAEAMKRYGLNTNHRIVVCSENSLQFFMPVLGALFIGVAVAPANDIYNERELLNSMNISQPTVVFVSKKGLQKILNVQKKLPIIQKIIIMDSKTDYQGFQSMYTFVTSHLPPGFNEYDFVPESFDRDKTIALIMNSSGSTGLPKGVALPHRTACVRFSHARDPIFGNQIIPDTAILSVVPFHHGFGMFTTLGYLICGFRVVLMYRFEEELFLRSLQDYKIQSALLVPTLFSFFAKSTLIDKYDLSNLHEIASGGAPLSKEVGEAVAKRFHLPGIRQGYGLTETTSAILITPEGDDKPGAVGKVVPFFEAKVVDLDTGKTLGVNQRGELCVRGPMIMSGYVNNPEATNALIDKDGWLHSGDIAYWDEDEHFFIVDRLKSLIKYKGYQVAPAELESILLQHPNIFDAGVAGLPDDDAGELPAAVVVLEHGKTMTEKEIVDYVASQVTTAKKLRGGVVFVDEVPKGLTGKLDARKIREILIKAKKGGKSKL
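Substrate buffer containing 10 uM ATP (pH 7.2 imidazole, Mg2+, KCl, detergent, BSA) is dispensed, compound pinned in, then luciferase/luciferin detector mix added. After 8 min at ambient temperature, light output is measured.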
Tau fil binding: qHTS Assay for Tau Filament Binding; recombinant tau filaments, thioflavin S fluorescence, 15 h; filaments grown with octadecylsulfate alongside compound; Potency, µM (series often up to 57.1 µM); 2% of 71,000 active; AID 596, 2007;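 also: actives lower thioflavin S fluorescence by blocking filaments or displacing dye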
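Quantitative HTS: thioflavine S signal from ODS-induced tau filaments, excited at 450 nm, emission 510 nm. Conditions: 1 uM tau, 30 uM ODS, 15 h at 37 C, pH 7.4.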
ALOX15 inhib: qHTS Assay for Inhibitors of 15-hLO (15-human lipoxygenase); Polyunsaturated fatty acid lipoxygenase ALOX15 (Homo sapiens), P16050; purified 15hLO-1, xylenol orange hydroperoxide absorbance; Potency, µM (doses to about 57.1 µM), most hits filed as inhibitors; 1.4% of 74,000 active; AID 887, 2007; also: nearly all actives have a fitted effect of over 55% in size
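Compounds were preincubated 15 min at room temperature with 40 nM purified human enzyme (25 mM Hepes pH 7.5, 0.01% Triton X-100); 50 uM arachidonic acid reacted 6 min. Fe-xylenol orange detection, 30 min, absorbance ratio 573/405 nm.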
ERK AVP block: qHTS Assay for Inhibitors of the ERK Signaling Pathway using a Homogeneous Screening Assay; HEK293-V1b, vasopressin-stimulated pERK AlphaScreen; Potency, µM (top dose mostly 57.5 µM), most hits filed as inhibitors; 0.99% of 72,000 active; also: nearly all actives have a fitted effect of over 55% in size
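HEK293 cells stably expressing V1b receptor, seeded overnight in 1% FBS, were treated with compounds for 30 min at 37C, then stimulated 5 min with 25 nM vasopressin; phospho-ERK read by AlphaScreen SureFire after lysis.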
Each line names hits and unclear results; the compound was inactive in the other large screens. Unless noted, calls follow the shape of the dose curve; as a rule, active = well fitted curve in the direction sought with a large enough effect; inconclusive = small, poorly fitted or top-dose-only effect, or another doubt; inactive = no such curve, though single readings can be large; an effect the other way counts as inactive or inconclusive.

Nc1ccc(N=Nc2ccc(-c3ccc(O)cc3)cc2)c2ccc(S(=O)(=O)O)cc12	Luciferase inh 3.2µM, Tau fil binding 2.5µM (no result: PK Bst)
Nc1nc2c(nc(Sc3ccc(Cl)cc3)n2C2OC(CO)C(O)C2O)c(=O)[nH]1 (configuration not stated)	none (no result: Pol III holo inh, PK Bst, Luciferase inh, Tau fil binding)
N#CC[N+]1(Cc2ccccn2)CCCC1	ALOX15 inhib inconclusive (no result: PK Bst)
C/C(Cl)=C\Cn1c(N2CCCC2)nc2c1c(=O)[nH]c(=O)n2C	ERK AVP block 25.1µM
O=c1cc(-c2ccccc2)nc2n1Cc1ccccc1-2	PK Bst 0.88
Cc1ccccc1C(=O)Nc1ccc(Cl)cn1	Luciferase inh inconclusive, ALOX15 inhib inconclusive (no result: PK Bst)
CC(C)Cn1c2nc3ccccc3nc2c2c(=O)n(CCN3CCOCC3)cnc21	Tau fil binding 25µM, ALOX15 inhib inconclusive
CC(=O)Nc1nc(-c2ccccc2)nc(-c2ccccc2OC(C)=O)n1	Tau fil binding 1.26µM, ALOX15 inhib 15.8µM, ERK AVP block inconclusive (no result: PK Bst)
O=c1c2ccccc2sn1-c1ccc(S(=O)(=O)N2CCCC2)cc1	ALOX15 inhib 0.1µM
O=c1c(CCc2ccccc2)nc2cnc(Nc3ccccc3)nc2n1Cc1cccs1	none (no result: PK Bst)
C=CCOC(=O)C(C(C)=O)C(NC(=O)OC)c1ccc2ccccc2c1 (configuration not stated)	none (no result: Pol III holo inh, PK Bst, Luciferase inh, Tau fil binding)
CCOc1ccccc1N1CSC2=C(C#N)C(c3c(OC)ccc4ccccc34)CC(=O)N2C1 (configuration not stated)	Luciferase inh inconclusive, Tau fil binding 25µM, ALOX15 inhib inconclusive (no result: PK Bst)
C=CCn1c(SCC(=O)Nc2cc(C)ccc2OC)nnc1-c1ccco1	none
N[C@H](Cc1cc(I)c(Oc2ccc(O)c(I)c2)c(I)c1)C(=O)O	none (no result: PK Bst)
Cc1c(O)ccc2c3c(c(=O)oc12)CCCC3	PK Bst inconclusive, ERK AVP block 15.8µM
[O-]/[N+](=N\O)c1ccccc1	none (no result: PK Bst, Luciferase inh)
C[C@@H](C(=O)O)/C(=C/c1ccc2c(c1)OCO2)C(=O)O	none (no result: PK Bst)
CO/N=C\[C@@H](NS(=O)(=O)c1ccc(C)cc1)[C@H](C)/C=C\CC(=O)OC	none (no result: Pol III holo inh, PK Bst, Tau fil binding)
N[C@@H](CSS(=O)(=O)O)C(=O)O	none (no result: PK Bst)
Cc1ccc(C2NC(=O)c3c(sc4c3CCN(C)C4)N2)o1 (configuration not stated)	ALOX15 inhib 3.16µM, ERK AVP block inconclusive
CN=c1scc(C)n1/N=C/c1ccc(O)cc1O	PK Bst 1.1, Luciferase inh 4µM, ERK AVP block inconclusive
COC1=Cc2c(ccc3ccc(=O)oc23)OC1(C)C	ALOX15 inhib 32µM (no result: PK Bst)
Oc1cccc(C(=S)N2CCN(Cc3ccccc3)CC2)c1	ALOX15 inhib 13µM
c1csc(CNc2ccnc(-c3ccoc3)n2)c1	ALOX15 inhib 20µM (no result: PK Bst)
O=C1CC(/C=C/c2ccco2)=Nc2ccccc2N1	Pol III holo inh inconclusive, ALOX15 inhib 5µM (no result: PK Bst)
Cc1ccc(-c2nc(-c3ccccn3)no2)cc1	none (no result: Pol III holo inh, PK Bst, Luciferase inh, Tau fil binding, ERK AVP block)
O=C(COC(=O)COc1ccc(Nc2ccccc2)cc1)NCc1ccco1	ALOX15 inhib inconclusive
C/C(CCN1CCc2nc(-c3ccccc3)c(-c3ccccc3)cc2C1)=N\O[C@@H](C)CN1CCCc2nc(C)c(C)cc21	none (no result: Pol III holo inh, PK Bst, Tau fil binding)
CCn1nnc(NC(=O)c2ccc(C(C)(C)C)cc2)n1	PK Bst inconclusive, Luciferase inh 12.6µM
CC(C)Oc1cccc(-c2cc(C(=O)N3CCN(S(C)(=O)=O)CC3)c3ccccc3n2)c1	PK Bst inconclusive, Luciferase inh 5µM
Nc1ccc(CCc2nc3ccccc3o2)cc1	Luciferase inh 25µM
COc1ccccc1NC(=O)c1ccc(N)cc1	none
COc1cc(OC)cc(C(=O)Nc2cccc(N3CCCC3)c2)c1	Tau fil binding 10µM, ALOX15 inhib inconclusive
O=C(Nn1cnnc1)c1cc(-c2ccccn2)nc2ccccc12	none (no result: PK Bst)
O=C(c1cc(-c2ccncc2)nc2ccc(Br)cc12)N1CCN(c2ccccn2)CC1	PK Bst inconclusive, Tau fil binding 32µM
Cc1ccc(-c2n[nH]c(=O)c3ccccc23)cc1N	none
Cc1ccc(C2C3CSCC=C3C(C#N)=C(N)C2(C#N)C#N)cc1 (configuration not stated)	ALOX15 inhib 25µM
O=C(Nc1cccc(C(=O)Nc2ccc(S(=O)(=O)O)c3cc(S(=O)(=O)O)cc(S(=O)(=O)O)c23)c1)Nc1cccc(C(=O)Nc2ccc(S(=O)(=O)O)c3cc(S(=O)(=O)O)cc(S(=O)(=O)O)c23)c1	Pol III holo inh 13µM (no result: PK Bst)
COC(=O)C1OC(=O)C2O[C@@]23[C@]2(C)C(OC(C)=O)CC4C(C)(C)C(=O)CC[C@]4(C)C2CC[C@@]13C (some centres not stated)	none (no result: Pol III holo inh, PK Bst, Luciferase inh, Tau fil binding)
CC1(C)CC(NC(=O)c2coc(=O)c(Br)c2)CC(C)(C)N1	ERK AVP block 20µM
Cc1ccc(N=Nc2ccc(N)cc2C)c(S(N)(=O)=O)c1	Tau fil binding 3.98µM (no result: PK Bst)
CN=c1scc(C)n1/N=C/c1ccc2c(c1)OCO2	PK Bst 3.2, Luciferase inh 4µM, Tau fil binding inconclusive, ERK AVP block inconclusive
COc1cccc(C(=O)Nc2cccc(-c3nc4ncccc4o3)c2C)c1	none (no result: PK Bst)
O=C(O)c1cc(/C=N\O)ccc1OCc1ccccc1	none
COc1ccccc1-n1cc(C(=O)NCC(=O)N2CCN(c3ccccc3)CC2)c2ccccc2c1=O	PK Bst 3.65, Luciferase inh 2µM
COc1cccc(-c2cc(C(=O)Nc3cccc(O)c3)no2)c1	PK Bst 5.6, Luciferase inh 3.2µM
Clc1ccc(-c2nnc3ccccn23)cc1	none
O=C1c2ccccc2-c2nccnc21	none (no result: PK Bst)
CC(=O)N1CCC2(CC1)CCN(c1ccc(-c3ccccc3)cc1)CC2	Tau fil binding 12.6µM, ERK AVP block inconclusive (no result: PK Bst)
COc1ccc(CNc2ccnc(-c3ccc(N(C)C)cc3)n2)c(OC)c1	none (no result: PK Bst)
CN(C)C(=O)c1ccc(-c2ccc3ncnc(NCc4ccccc4)c3c2)cc1	ERK AVP block 25µM (no result: PK Bst)
Cc1cc(C(F)(F)F)nc(Nc2nc(C)c3ccccc3n2)n1	none
Cn1nnc(NC(=O)c2cccc(F)c2)n1	none
Nc1ccc(-c2n[nH]c(=O)c3ccccc23)cc1N	Tau fil binding 16µM, ALOX15 inhib inconclusive
O=C(Oc1ccc(-c2cn3c(n2)SCC3)cc1)c1ccccc1	Luciferase inh 12.6µM, ERK AVP block 15.8µM (no result: PK Bst)
c1ccc2c(c1)nc(-c1ccncc1)n1nnnc21	PK Bst 8.9, ERK AVP block inconclusive
CSC(N)=NCCC[C@@H](N)C(=O)O	none (no result: PK Bst)
